# UCHL1 inh: blocks human UCHL1 ubiquitin-rhodamine cleavage; P09936; purified UCHL1, Ub-rhodamine cleavage fluorescence; inhibition, % at 20 µM; actives 0.2% (n = 47,000)
# USP10 inh: human USP10 deubiquitinase inhibition | Q14694 | purified USP10, Ub-rhodamine fluorescence, 60 min | inhibition, % at 20 µM | actives 1.1% (n = 47,000) | AID 1645856
# USP8 inh: inhibitors of human USP8 deubiquitinase. purified USP8, Ub-rhodamine cleavage fluorescence, 30 min. inhibition, % at 20 µM. P40818. AID 1645853. actives 4.2% (n = 47,000)
# USP7 block: inhibitors of human USP7 deubiquitinase | Q93009 | purified USP7, Ub-rhodamine cleavage fluorescence | inhibition, % at 20 µM | actives 0.3% (n = 47,000) | AID 1645854
# A number is an active result; – = inactive; · = no result shown. Hits are enriched below; roughly 5% of the tested compounds scored in any of these assays. Rule as the data show it: active = inhibition above about 30%; inactive = the rest.
SMILES,UCHL1 inh,USP10 inh,USP8 inh,USP7 block
COc1cccc(C2CC(c3ccccc3)=NC3(CCN(C)CC3)N2)c1O (stereo unspecified),–,–,–,–
Cc1nn2c(CNS(=O)(=O)Cc3ccccc3F)c(C)nc2s1,–,–,–,–
Cc1nn(-c2ccccc2)c2[nH]c(=O)c(CNCc3ccc(F)cc3)cc12,–,–,55.5,–
COc1ccc(Nc2ncc(C(=O)Nc3ccc(Oc4ccccc4)cc3)c3ccccc23)cc1,–,–,–,–
COc1ccc(OCCn2c(=O)c(C#N)c3n(c2=O)CCC3)cc1,–,–,–,–
O=C(COc1ccc2c(-c3ccccc3)cc(=O)oc2c1)N1CCc2nc[nH]c2C1,–,–,–,–
CCOC(=O)c1cc2c(ccn2C)n1CC(=O)N(Cc1ccc(Cl)cc1)c1ccccc1,–,–,56.7,–
Cc1cccc(NC(=O)CCCc2nnc3c(=O)n(-c4cccc(F)c4)ccn23)c1,–,–,61.2,–
Cc1cccc(C(=O)Nc2nnc(Cc3cn(C)c4ccccc34)s2)c1,–,–,34,–
O=C(NCc1ccccc1)C(c1ccc(F)cc1)N(C(=O)CCN1CCc2ccccc21)c1ccc2c(c1)OCO2 (stereo unspecified),–,–,40,–
Cc1cccc(CNC(=O)C2CCCN(S(=O)(=O)N3CCCCC3)C2)c1 (stereo unspecified),–,–,32.3,–
CC(=O)Nc1cc(C(=O)NC2CCCC2)c2ccc(C)nc2c1,–,–,34,–
CCOc1cccc(-c2cc(C(=O)Nc3ccc4c(c3)OCO4)c3ccccc3n2)c1,–,–,36,–
O=C(Nc1ccc(F)cc1)Nc1ccc2ccccc2n1,–,–,51,–
Cc1ccc(-c2cc(C(F)F)n3ncc(C(=O)Nc4ccc(O)cc4)c3n2)cc1,–,44.3,60.4,–
CN1CCCc2cc(C(CNC(=O)COc3ccccc3F)N3CCOCC3)ccc21 (stereo unspecified),–,–,–,–
CCCn1c(=O)c2nscc2n(CC(=O)Nc2ccccc2)c1=O,–,–,–,–
COc1ccc(-c2cc(-c3ccc(F)cc3)[nH]c(=O)c2C#N)cc1,–,40,58,–
COc1ccc(N2CCN(C(=O)c3csc4c3CCC(C(C)(C)C)C4)CC2)cc1 (stereo unspecified),–,–,70.4,–
Cc1ccc(NC(=O)c2cnc3ccccc3n2)cc1Cl,–,–,65.0,–
O=C(CCC(=O)N1Cc2cccn2-c2ccccc21)NCc1cccc(Cl)c1,–,–,–,–
CCN1CC[C@@]2(C(=O)N3CCOCC3)CCN(C(=O)NC(C)C)CC[C@@H]12,–,–,–,–
Cc1cccc(C(=O)Nc2cccc(SC(C(=O)Nc3ccc(Cl)c(C(=O)O)c3)c3ccccc3)c2)c1 (stereo unspecified),–,69.2,43.9,–
COc1ccccc1CNC(=O)C1c2ccccc2C(=O)N1c1ccc(F)cc1 (stereo unspecified),–,–,–,–
Cn1c(=O)c(C(=O)Nc2cccc(F)c2)c(O)c2ccccc21,–,–,–,–
SMILES,UCHL1 inh,USP10 inh,USP8 inh,USP7 block
NS(=O)(=O)c1cccc(NC(=O)COc2ccc3c(c2)CCC3)c1,–,–,–,–
COc1cccc(C(=O)Nc2ccc(SC(C(=O)Nc3ccccc3)c3ccccc3)cc2)c1 (stereo unspecified),–,–,–,–
COC(=O)C1(Cc2ccc(O)cc2)OC(=O)C(O)=C1c1ccc(O)cc1 (stereo unspecified),37,–,–,–
O=C(Nc1ccc(F)cc1)c1ccc(-c2ccc(N3CCCC3)nn2)cc1,–,–,49,–
Cn1c(=O)c2nc(-c3ccc(Cl)cc3)nnc2n(C)c1=O,32,40,99,–
COc1cc(NC(=O)c2ccco2)c(OC)cc1NC(=O)CN1CCCCC1,–,–,–,–
CCCn1cc(C(=O)N2CCC3(CC2)CC2(CO3)Nc3ccccc3-n3cccc32)c(C)n1 (stereo unspecified),–,–,94,–
O=C(NCc1ccco1)c1ccc2c(=O)nc3c(-c4ccccc4F)n[nH]n3c2c1,–,–,–,–
O=C(CNC(=O)c1ccc(F)c(F)c1)Nc1nc2ccccc2[nH]1,–,–,–,–
O=C(c1cccnc1)N1CCC2(CC1)CC1(CO2)Nc2ccccc2-n2cccc21 (stereo unspecified),–,–,93,–
O=C(Nc1nc(-c2ccccc2)ns1)c1ccc2ncsc2c1,–,36,–,–
Cc1cccc(C)c1NC(=O)CN1C(=O)C2CCCC2=Nc2ccccc21 (stereo unspecified),–,–,–,–
Cc1ccc(S(=O)(=O)N(C)c2c(C)ccc(S(=O)(=O)N3CCCCC3)c2C)cc1,–,–,–,–
CNc1nccnc1C1CN(C(=O)c2snnc2C(C)C)CCO1 (stereo unspecified),–,–,–,–
CC(=O)Nc1ccc(NC(=O)c2ccc(N3C(=O)N4CCc5c([nH]c6ccccc56)[C@@]4(C)C3=O)cc2)cc1,–,–,–,–
CCOc1cc(N2CCOCC2)c(OCC)cc1NC(=O)c1cc(-c2ccncc2)nc2ccccc12,–,–,70,–
O=c1[nH]c(C2CCN(S(=O)(=O)c3ccc(S(=O)(=O)NC4CCCCC4)cc3)CC2)nc2c1nnn2Cc1c(Cl)cccc1Cl,–,42,40,–
CCCCC(=O)Nc1cc(=O)[nH]c2nc(Cc3ccccc3)nn12,–,–,–,–
O=C(Nc1ccccc1F)C1CCCN(S(=O)(=O)Cc2ccc(F)cc2)C1 (stereo unspecified),–,–,–,–
CC(C)Cn1c(=O)c2nscc2n(CC(=O)Nc2ccccc2)c1=O,–,–,62.7,–
O=C(Cn1nc(-c2ccccc2)cc(NC(=O)c2ccccc2)c1=O)Nc1ccc(F)cc1,–,38,–,·
CCOc1ccc(S(=O)(=O)n2cc3c(=O)n(C)c(=O)n(C)c3n2)cc1,–,–,–,–
Nc1ccc([N+](=O)[O-])cc1NC(=O)CSc1ccc2ccccc2c1,–,–,41,–
Cc1ccc(C(=O)N2CCc3cc(-c4nc(NC(=O)CN5CCCC5)sc4C)ccc32)cc1,–,–,–,–
COc1cc2c(cc1OC)CN(Cc1cc(=O)n3ccsc3n1)CC2,–,–,56,–
SMILES,UCHL1 inh,USP10 inh,USP8 inh,USP7 block
COc1ccc(C(C(=O)NCc2ccccc2)N(C(=O)CCN2CCc3ccccc32)c2ccc3c(c2)OCO3)cc1 (stereo unspecified),–,–,–,–
Cc1noc(-c2c(C)[nH]c(C)c2S(=O)(=O)NC(C)c2ccccc2)n1 (stereo unspecified),–,–,–,–
COc1ccc(-n2nnc(C(=O)Nc3ccc(F)cc3)c2C)cc1,–,–,–,–
O=C(COc1ccccc1)Nc1cnc(-c2ccccc2)nc1,–,–,–,–
Cc1ccc(S(=O)(=O)c2nnn3c2nc(NCc2ccc(F)cc2)c2ccccc23)cc1C,–,–,51.0,–
COc1ccc(-c2cc(C(=O)Nc3ccc4c(c3)OCO4)c3ccccc3n2)cc1,–,–,–,–
CNC(=O)c1cc(-c2ccc3c(c2)OCO3)nc2ccccc12,–,–,–,–
O=C1CC(C(=O)Nc2ccccc2F)n2c(nc3ccccc32)N1 (stereo unspecified),–,–,39.0,–
C[C@H](NC(=O)Cc1ccccc1F)c1nc2cc(-c3ccccc3F)ncn2n1,–,40,39,–
CC(=O)Nc1ccc(S(=O)(=O)Nc2cncc(C(=O)NCc3ccc4c(c3)OCO4)c2)cc1,–,–,–,–
NC(=O)c1ccccc1NC(=O)COc1ccc2c(c1)oc(=O)c1ccccc12,–,–,55,–
Cc1nc(=O)c2ccccc2n1C1=CCN(C(=O)c2cscn2)CC1,–,–,–,–
